# GoLoco inh red: qHTS Assay for Inhibitors of RGS12 GoLoco Motif Activity (Red Fluorophore); Guanine nucleotide-binding protein G(i) subunit alpha-1 (Homo sapiens), P63096; Gai1:RGS12 GoLoco peptide FP, rhodamine, 10 min; Potency, µM (series often up to 61.6 µM), for inactives: top-dose activity, negative = inhibition, most hits filed as inhibitors; 230,000 tested, 0.44% active; AID 880, 2007; active = well fitted inhibition curve with a large enough effect, not every such curve was filed as active; inactive = no such curve, though single readings can be large or run the other way; note: nearly all actives have a fitted effect of over 30% in size
# Target sequence (P63096 whole entry, looked up): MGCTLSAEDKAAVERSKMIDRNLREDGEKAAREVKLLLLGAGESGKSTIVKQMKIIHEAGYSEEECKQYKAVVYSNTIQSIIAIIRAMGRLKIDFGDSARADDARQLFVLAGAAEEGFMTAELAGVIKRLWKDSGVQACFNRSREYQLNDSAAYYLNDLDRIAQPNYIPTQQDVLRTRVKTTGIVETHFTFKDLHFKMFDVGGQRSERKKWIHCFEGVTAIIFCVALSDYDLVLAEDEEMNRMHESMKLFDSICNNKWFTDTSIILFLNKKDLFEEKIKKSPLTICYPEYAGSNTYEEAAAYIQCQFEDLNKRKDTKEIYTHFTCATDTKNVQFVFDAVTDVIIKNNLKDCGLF
# Tau FP inhib: qHTS for Inhibitors of Tau Fibril Formation, Fluorescence Polarization | Microtubule-associated protein tau (Homo sapiens), P10636 | K18 P301L tau heparin fibrillization, Alexa594 FP, 6 h | Potency, µM (doses to about 57.7 µM), for inactives: at the top dose activity, negative = inhibition, actives largely listed as inhibitors | 280,000 tested, 0.39% active; note: nearly all actives have a fitted effect of over 55% in size
#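 Heparin (20 uM) drove fibril formation of recombinant tau K18 P301L, 15 uM unlabeled with 0.24 uM Alexa 594 label, for 6 hr at 37 C in 100 mM sodium acetate pH 7. Fluorescence polarization (555/632 nm) read 1 hr after 30 uM ThT.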
# Tau fibril ThT: qHTS for Inhibitors of Tau Fibril Formation, Thioflavin T Binding; Potency, µM (titrated, usually from 57.4 µM), for the others: top-dose activity, negative = inhibition, most hits filed as inhibitors; AID 1460, 2008; recombinant tau K18 P301L, heparin-induced fibrillization, ThT fluorescence; Microtubule-associated protein tau (Homo sapiens), P10636; 270,000 tested, 2.1% active; note: nearly all actives have a fitted effect of over 55% in size
#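 K18 P301L tau (15 uM + 0.24 uM Alexa 594-tagged), heparin 20 uM, NaOAc pH 7, 6 h 37 C; ThT 30 uM, 1 h RT, ex 450/em 510 nm.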
# TRb SRC2 PPI: qHTS for Inhibitors of the Interaction of Thyroid Hormone Receptor and Steroid Receptor Coregulator 2. Thyroid hormone receptor beta (Homo sapiens), P10828. TRbeta-SRC2 peptide binding, fluorescence polarization; receptor liganded with 1 µM T3. Potency, µM (top dose mostly 106 µM), without a hit: at the top dose activity change, negative = inhibition, most hits filed as inhibitors. 280,000 tested, 0.065% active. AID 1469, 2008;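 note: plate controls were bound peptide for no effect and peptide without receptor for full effect; nearly all actives have a fitted effect of over 50% in size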
# Target sequence (P10828 whole entry, looked up): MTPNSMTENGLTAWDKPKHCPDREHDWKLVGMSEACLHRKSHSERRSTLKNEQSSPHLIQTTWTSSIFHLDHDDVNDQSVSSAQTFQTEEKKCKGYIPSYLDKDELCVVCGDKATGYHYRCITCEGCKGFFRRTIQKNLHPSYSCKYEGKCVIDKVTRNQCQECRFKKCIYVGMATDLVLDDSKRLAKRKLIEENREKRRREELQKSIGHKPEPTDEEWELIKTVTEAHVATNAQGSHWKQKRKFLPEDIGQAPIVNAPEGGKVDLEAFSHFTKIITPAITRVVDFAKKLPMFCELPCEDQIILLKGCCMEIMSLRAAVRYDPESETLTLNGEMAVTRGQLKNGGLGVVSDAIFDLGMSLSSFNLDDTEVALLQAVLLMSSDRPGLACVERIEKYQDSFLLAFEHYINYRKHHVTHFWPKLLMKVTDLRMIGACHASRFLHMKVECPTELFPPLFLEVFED
#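 Human TRb ligand-binding domain (0.6 uM) is mixed with 20 nM Texas Red SRC2 peptide and 1 uM T3; after compound addition and 5 hr at ambient temperature, polarization is measured and normalized to unbound and bound controls.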
# TexasRed fluor: Total Fluorescence Counterscreen for Inhibitors of the Interaction of Thyroid Hormone Receptor and Steroid Receptor Coregulator 2. TRb/SRC2 Texas Red total fluorescence interference. Potency, µM (top dose mostly 106 µM), inactives show at the top dose fluorescence change, negative = quenching. 280,000 tested, 0.29% active; active = well fitted curve in either direction with a large enough effect; inconclusive = small, poorly fitted or top-dose-only effect
#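 Flags fluorescent or light-absorbing compounds by total fluorescence, S + 2P, at 555 nm excitation and 632 nm emission. Mixture: 20 nM Texas Red SRC2 peptide, 0.6 uM human TRb LBD, 1 uM T3, 5% DMSO; compound exposure 5 h at ambient temperature.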
# Tau fluor counter: Counterscreen qHTS for Inhibitors of Tau Fibril Formation, Fluorescence Polarization; 280,000 tested, 0.93% active; AID 1463, 2008; tau K18 P301L Alexa594 fluorescence, heparin fibrillization; Potency, µM (titrated, usually from 57.7 µM), for inactives: top-dose activity change, negative = decrease; note: nearly all actives have a fitted effect of over 55% in size
#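 Human tau K18 P301L (15 uM unlabeled, 0.24 uM Alexa 594-labeled) in 100 mM sodium acetate pH 7 with 20 uM heparin, 6 hr at 37 C. ThT 30 uM added, 1 hr ambient; Alexa 594 FP and total fluorescence read at 555/632 nm.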
# * = called active by the depositor; i = inactive; ? = inconclusive; . = not tested or not shown; ! = a repeat was not active; [ ] = dose if it differs, or a comment. Rows were chosen to be rich in hits. Some 3.1% of all compounds tested hit in one or more screens of this group. Unless noted, calls come from the whole dose curve; as a rule, active = well fitted curve in the direction sought with a large enough effect; inconclusive = small, poorly fitted or top-dose-only effect, or another doubt; inactive = no such curve, though single readings can be large; an effect the other way counts as inactive or inconclusive. Unless noted, % is set by controls: 0 for no effect and ±100 for the full control effect; potency is the fitted concentration of half-maximal effect.
SMILES,GoLoco inh red,Tau FP inhib,Tau fibril ThT,TRb SRC2 PPI,TexasRed fluor,Tau fluor counter
CCOc1ccccc1-c1c2cc(O)c(=O)cc-2oc2cc(O)c(O)cc12,i,14.1µM*,?,-5.9%,2.8%,17.2%
COc1ccc(CC(=O)N2CCN(C(=O)Cc3ccc(OC)cc3)CC2)cc1,5.0%,-5.1%,-5.8%,-6.7%,2.9%,-2.1%
COC(=O)c1ccc(NC(=O)C(c2ccccc2)N2Cc3ccccc3C2=O)cc1 (stereo not drawn),.,3.9%,-0.8%,-7.7%,?,-18.1%
CCCCCC(=O)N/N=C/c1ccc([N+](=O)[O-])o1,16.8%,-6.4%,?,-8.0%,2.3%,-16.0%
CCOC(=O)c1cnc2ccc(C(=O)OC)cc2c1Nc1ccc(N2CCOCC2)cc1,.,-1.1%,14.1µM*,4.8%,-0.7%,?
Cc1ccc(-c2nc(C(=O)N3CCN(c4ccccc4)CC3)c3n2CCCCC3)cc1,.,?,?,2.8%,8.3%,4.0%
CCC1CN(C(=O)NCc2ccc(F)cc2)c2cc(C)ccc2O1 (stereo not drawn),.,?,4.1%,-7.0%,4.3%,?
CC1CCN(c2ccc(-c3cccc(NS(=O)(=O)c4ccc(Cl)s4)c3)nn2)CC1,.,?,1.7%,1.9%,-3.4%,?
COc1ccc(-c2ccc(/C=C3/C(=N)N4C=CSC4=NC3=O)o2)c([N+](=O)[O-])c1,39.9%,-16.0%,1.78µM*,1.7%,?,?
COc1cccc(NS(=O)(=O)c2ccc3[nH]cc(C(=O)NC4CCCCC4)c(=O)c3c2)c1,.,7.08µM*,?,-3.4%,-0.7%,3.55µM*[quencher]
O=C1NCCCC1C(=O)N/N=C/c1cc([N+](=O)[O-])ccc1O (stereo not drawn),3.4%,4.2%,-13.9%,-5.5%,-1.2%,-1.9%
COC(=O)CCC(=O)OC1(C)C(=O)C=C2C=C(C3CC3)N(CC(C)C)C=C2C1=O (stereo not drawn),3.55µM*!,3.6%[11.6 µM],-0.1%[11.5 µM],9.1%[11.2 µM],1.1%[11.2 µM],-7.6%[11.6 µM]
O=C(O)c1cc(NN=Nc2ccc(Br)cc2)cc([N+](=O)[O-])c1,3.4%,0.5%,14.1µM*,5.9%,0.6%,-27.9%
CC1CCN(S(=O)(=O)c2cccc(C(=O)N(C)C3(C)CCS(=O)(=O)C3)c2)CC1 (stereo not drawn),.,0.2%,-0.4%,2.7%,-7.5%,-3.9%
O=C(COC(=O)C1CCCN1C(=O)C12CC3CC(CC(C3)C1)C2)c1ccc(Br)cc1 (stereo not drawn),23.4%,-8.3%,-8.2%,6.9%,?,-6.3%
CCOc1ccc(N=Nc2c(=O)[nH]n3c(=O)c4c([nH]c23)CCCC4)cc1,-0.5%,-6.1%,1.78µM*,2.6%,-16.8%,?
Cn1nnnc1SCCNCc1ccccc1OCc1ccccc1F,.,-4.0%,-17.1%,-4.5%,10µM*[quencher],-24.1%
Fc1ccc(CNc2nc(-c3ccc(Cl)cc3)cc(C(F)(F)F)n2)cc1,.,?,-13.6%,6.2%,-0.5%,-22.1%
COc1cccc(=O)c2c(C)n(-c3ccc(C(=O)O)cc3)c(C)c12,96.3%,?,15.8µM*,-3.1%,3.5%,-13.8%
COc1ccc(/C=N/Nc2nc3ccccc3[nH]2)cc1OC,13.3%,?,12.6µM*,1.2%,-8.1%,?
CC1NC(=O)NC1CCCCCC(=O)NCCc1ccccc1 (stereo not drawn),-10.3%,2.7%,-9.2%,-19.9%,2.7%,10.8%
COc1cc(-c2nc(Cc3c(F)cccc3Cl)no2)cc(OC)c1OC,-7.1%,-13.5%,?,0.7%,-15.0%,15.8µM*[quencher]
CCOC(=O)c1c(NC(=O)Cc2coc3cc(C)cc(C)c23)sc2c1CCC2,.,-12.9%,?,?,0.0251µM*[quencher],-23.8%
Cc1ccccc1-c1cc2nc(-c3ccc([N+](=O)[O-])cc3)cc(=O)n2[nH]1,8.2%,7.0%,?,-5.3%,-9.0%,-24.5%
CCCC(=O)C1=C(c2ccc(C)cc2)N(C(=O)CCC)n2cnnc2S1,.,-14.2%,15.8µM*,4.3%,0.9%,?
SMILES,GoLoco inh red,Tau FP inhib,Tau fibril ThT,TRb SRC2 PPI,TexasRed fluor,Tau fluor counter
CCCCCCCc1ccc(-c2ccc(O)cc2)nc1,-3.1%,?,?,11.0%,-0.9%,14.1µM*[quencher]
CCOCCOC(=O)C(C)Oc1ccc(Oc2nc(Cl)ccc2Cl)cc1 (stereo not drawn),-1.9%,7.3%,-14.6%,-3.1%,-1.3%,-11.4%
CCNc1ccc2noc3c2c1C(=O)c1ccccc1-3,3.98µM*,28.2µM*,7.94µM*,14.1µM*,44.7µM*[fluorescent],?
Cc1nc2c(C)cccc2cc1C(=O)N/N=C/c1ccc(C(=O)O)cc1,15.2%,10.1%,-7.5%,5.1%,5.7%,5.6%
CCOC(=O)c1ccc(COC(=O)c2ccc3c(c2)-c2ccccc2C3=O)cc1,8.6%,1.8%,?,0.5%,-2.4%,-25.1%
CC(C)C(=O)N(c1ccc2oc(=O)sc2c1)S(=O)(=O)c1cccs1,-6.9%,?,?,-9.8%,-2.9%,-22.5%
Cc1nc2c(C)cccc2cc1C(=O)N/N=C/c1ccc(N(C)C)cc1,-18.5%,0.1%,10µM*,-8.2%,1.0%,?
COc1ccc(Nc2nc(-c3cccs3)cs2)c(OC)c1,-22.6%,11.1%,11.2µM*,11.8%,-1.6%,15.8µM*[quencher]
O=c1[nH][nH]c(-c2ccccc2O)c1C(C[N+](=O)[O-])c1ccccc1 (stereo not drawn),10.2%,8.2%,-17.7%,2.0%,-1.4%,-7.6%
CCOC(=O)c1ccc(NC(=S)NCCc2ccccc2F)cc1,7.8%,28.2µM*,-23.8%,1.5%,2.1%,20µM*[quencher]
C=Cc1c(C)/c2[n-]/c1=C\c1[n-]c(c(CC)c1C)/C=c1\[n-]c3c(c1C)C(=O)C(C(=O)[O-])C=3c1[n-]c(c(C)c1CCC(=O)[O-])\C=2.[Cu].[Na+].[Na+] (stereo not drawn),-5.0%,20µM*,14.1µM*,44.7µM*,25.1µM*[quencher],11.2µM*[quencher]
O=c1cc(CF)[nH]c(=S)[nH]1,-5.1%[14.2 µM],.,.,.,.,.
CC(C)c1ccc(NS(=O)(=O)c2ccc3[nH]cc(C(=O)NCC4CCCO4)c(=O)c3c2)cc1 (stereo not drawn),.,15.8µM*,-8.0%,6.3%,-0.1%,?
O=C(CSc1nnc(-c2ccccc2)o1)c1cccc([N+](=O)[O-])c1,.,-9.4%,?,-8.2%,11.2µM*[quencher],-12.5%
CC(=O)N[C@@H](Cc1ccc(O)cc1)C(=O)N[C@H](C(=O)N[C@@H](C)C(=O)N[C@H](C=O)CC(=O)O)C(C)C,.,.,.,8.8%,-1.8%,.
COc1cccc(OC)c1OCC(O)CN1CCN(c2ccccc2)CC1 (stereo not drawn),-6.0%,5.2%,?,-12.2%,-2.7%,-9.6%
Cc1c(C(=O)NCc2cccc(Cl)c2)sc2nc3n(c(=O)c12)CCCC3,.,0.5%,-14.6%,-2.3%,1.8%,-5.9%

# Source: PubChem (National Center for Advancing Translational Sciences (NCATS))
